Rab9 prom act: qHTS Assay for Rab9 Promoter Activators; Huh7 Rab9 promoter-luciferase reporter, luminescence, 24 h; actives 2.8% (n = 320,000); Potency, µM (top dose mostly 9.22 µM), for the others: top-dose activation, negative = inhibition, actives largely listed as activators; AID 485297, 2010; further: % of control where 0% means no effect; nearly all actives have a fitted effect of over 60% in size
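Luminescence read-out: Huh7 cells stably expressing Rab9-luciferase, treated 24 h with compound at 37 °C, then lysed with luciferase reagent for 10 min at ambient before reading.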
KinaseGlo FLuc: Counterscreen for Luciferase (Kinase-Glo TM) Inhibition. Luciferin 4-monooxygenase (Photuris pensylvanica), Q27757. Kinase-Glo luciferase, ATP luminescence, 8 min. Potency, µM (top dose mostly 38.3 µM), for the others: top-dose activity change, negative = inhibition, most hits filed as inhibitors. actives 0.28% (n = 200,000); further: on the % scale 0 is the no-effect control and ±100 the full control effect; nearly all actives have a fitted effect of over 60% in size
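Light output from Kinase-Glo luciferase with luciferin and 10 uM ATP in 50 mM imidazole pH 7.2, KCl, MgCl2, Tween 20, BSA; compound pin-delivered, 8-min ambient incubation, then luminescence read.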
NPC1 promoter act: qHTS Assay for NPC1 Promoter Activators. Potency, µM (titrated, usually from 9.22 µM), for inactives: at the highest dose activation, most hits filed as activators. Huh7 NPC1 promoter luciferase reporter, 24 h. actives 2.4% (n = 320,000); further: % of control where 0% means no effect; nearly all actives have a fitted effect of over 60% in size
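Luminescence read-out of NPC1 promoter-driven luciferase in stably transfected Huh7 cells; compounds delivered in DMSO and left 24 h at 37C, 5% CO2, qHTS titration format.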
SMN2 splice up: qHTS Assay for Enhancers of SMN2 Splice Variant Expression; Potency, µM (highest dose often 46.1 µM), for the others: at the top dose activity change, positive = activation, usual class: activators; HEK293 SMN2-luciferase splicing reporter, luminescence, 30-36 h; AID 1458, 2008; actives 2.8% (n = 210,000); further: % of control where 0% means no effect; nearly all actives have a fitted effect of over 55% in size
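HEK293 cells carry an SMN2 minigene-luciferase reporter in which exon 7 inclusion puts luciferase in frame. Cells were seeded at 2000 cells/well, attached for 10-12 hours, then exposed to compounds for 30-36 hours at 37C before ONE-Glo luminescence.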
ELG1 genotox: qHTS screen for small molecules that induce genotoxicity in human embryonic kidney (HEK293T) cells expressing luciferase-tagged ELG1; AID 504466, 2011; HEK293T ELG1-luciferase reporter, luminescence, 16 h; Potency, µM (series often up to 46 µM), for inactives: at the highest dose activity change, positive = activation, actives largely listed as activators; actives 1.3% (n = 330,000); further: % of control where 0% means no effect; nearly all actives have a fitted effect of over 60% in size
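ELG1-luciferase HEK293T cells, 2,000/well; compound pinned in; 16 hr, 37 °C, 5% CO2; ONE-Glo, 30 min RT; luminescence on CCD imager.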
FLuc modulator: qHTS profiling assay for firefly luciferase inhibitor/activator using purifed enzyme and Km concentrations of substrates (counterscreen for miR-21 project). Potency, µM (top dose mostly 57.5 µM), for inactives: top-dose activity change, negative = inhibition, most hits filed as inhibitors. actives 6.9% (n = 360,000). AID 588342, 2011. purified FLuc, Km substrates, luminescence inhibition;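 further: plate controls were vehicle for no effect and reference inhibitor for full effect; nearly all actives have a fitted effect of over 55% in size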
Target sequence (P08659 whole entry, looked up): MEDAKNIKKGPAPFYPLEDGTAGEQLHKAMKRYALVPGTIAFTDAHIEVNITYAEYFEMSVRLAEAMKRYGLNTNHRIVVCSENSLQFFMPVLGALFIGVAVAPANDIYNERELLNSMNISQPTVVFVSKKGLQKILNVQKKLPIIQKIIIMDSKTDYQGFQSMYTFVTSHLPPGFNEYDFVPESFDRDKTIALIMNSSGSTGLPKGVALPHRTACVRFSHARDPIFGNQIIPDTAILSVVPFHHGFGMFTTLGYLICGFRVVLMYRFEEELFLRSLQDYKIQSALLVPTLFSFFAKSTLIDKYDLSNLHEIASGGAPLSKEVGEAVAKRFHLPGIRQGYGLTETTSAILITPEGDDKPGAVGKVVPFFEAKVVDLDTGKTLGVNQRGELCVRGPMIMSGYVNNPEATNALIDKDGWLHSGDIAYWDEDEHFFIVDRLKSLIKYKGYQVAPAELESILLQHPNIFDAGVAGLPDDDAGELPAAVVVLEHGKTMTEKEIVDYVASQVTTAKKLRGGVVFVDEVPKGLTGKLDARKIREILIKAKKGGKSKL
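Biochemical qHTS of compounds, final roughly 60 µM downward over six points, against 10 nM purified firefly luciferase using Km concentrations of substrates (10 uM D-luciferin, 10 uM ATP) in Tris acetate pH 7.5 buffer; luminescence output.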
Starred values were filed as active, the others as inactive; ? = inconclusive; · = no result shown; [ ] = another dose, or the depositor's remark. An excerpt weighted towards active compounds, which were near 7.3% of everything screened. The call rests on the fitted dose curve; in most records, active means well fitted curve in the direction sought with a large enough effect; inconclusive means small, poorly fitted or top-dose-only effect, or another doubt; inactive means no such curve, though single readings can be large; an effect the other way counts as inactive or inconclusive. Potency means the concentration at half of the fitted maximal effect.

SMILES | Rab9 prom act | KinaseGlo FLuc | NPC1 promoter act | SMN2 splice up | ELG1 genotox | FLuc modulator
COc1cc(/C=C/C(=O)Nc2cccc(S(=O)(=O)NC3=NCCCCC3)c2)ccc1OCC#N | 1% | · | 1% | · | -21% | -5%
Cc1ccc2c(Cl)c(C(=O)NC3CC3)sc2c1 | 4µM* | · | 2µM* | · | ? | 4.8µM*
CCC(=O)Nc1ccccc1-c1nnn(CC(=O)N2c3ccccc3CC2C)n1 (centres undefined) | -6% | 8% | 1% | -9% | -3% | 11%
Cc1csc(NC(=O)c2cc(C)on2)n1 | 2.2µM* | · | 2.2µM* | · | ? | 11µM*
CCC(=O)Nc1ccc(-c2nnc(-c3ccccc3)o2)cc1 | 0.32µM* | · | 0.32µM* | · | ? | 0.95µM*
COc1cc(OC)cc(C(=O)N[C@H](C(=O)OCc2cc(=O)oc3cc(C)ccc23)C(C)C)c1 | -1% | -1% | -4% | -4% | -2% | 8.5µM*
CC(=O)c1cnc2cc(-c3cccc(Br)c3)nn2c1C | 2µM* | 1% | 2.8µM* | 11µM* | 14% | ?
COc1cc(OC)c(NC(=O)N2CCSc3ccccc32)cc1Cl | · | · | · | · | · | -19%
CCc1ccc(OC(=O)c2cncc(Br)c2)cc1 | -7%[1.84 µM] | · | 0% | · | 1% | 6µM*
Cc1cc(C)n2nc(-c3cccc(Br)c3)cc2n1 | ? | · | ? | · | ? | 8.5µM*
CCOc1ccc(NC(=O)CCC(=O)NNC(=O)c2cccc([N+](=O)[O-])c2)cc1 | · | · | · | · | 1% | ·
CCC(Oc1ccccc1)C(=O)Nc1ccc2oc(-c3ccc(OC)cc3)nc2c1 (centres undefined) | · | · | · | · | · | -2%
CCCOc1cccc(OCC(=O)Nc2nc3ccccc3[nH]2)c1 | -2% | 5% | -4% | -22% | 5% | ?
CCn1cnc2cc(NCc3ccccc3Cl)ccc21 | ? | · | ? | · | ? | 17µM*
Cc1cc(C(=O)COC(=O)c2ccc[nH]c2=O)c(C)n1-c1ccc(F)cc1 | 0.35µM* | -2% | 0.56µM* | 5µM* | ? | 3.4µM*
COc1ccc(/C=C(/CC(=O)Nc2ccccc2)c2nc3ccccc3s2)cc1 | 27% | -4% | 13% | -22% | 9% | 21µM*
Cc1cc(=O)n2[nH]c(SCc3ccccc3)nc2n1 | 2% | 3% | -5% | -13% | -2% | ?
Cc1cc(C(=O)N/N=C2/CC(C)CC(C)(C)C2)c(C)o1 (centres undefined) | -5% | -2% | -3% | 2% | -4% | -9%
O=c1[nH]c2ccccc2c2cn(-c3ccccc3)nc12 | ? | · | 2.8µM* | · | ? | 13µM*
COc1cc(Br)cc(/C=C/c2ccc3cccc(O)c3n2)c1OC | 2%[1.84 µM] | · | -1% | · | -4% | ?
Cc1ccc(NC(=O)/C=C/c2ccc([N+](=O)[O-])s2)c(C)c1 | -39% | 4% | -17% | -102% | ? | 2%
O=C(Nc1ccc2c(c1)ncn2C1CCCCC1)c1ccco1 | 3.5µM* | -4% | ? | 23% | ? | 13µM*
Cc1ccnc(NS(=O)(=O)c2ccc(NC(=O)CSc3nc(-c4ccccc4)cc(=O)[nH]3)cc2)n1 | -12% | -1% | -1% | -5% | 1% | 13µM*
Cc1nc(/C=C/c2ccccc2)cc(/C=C/c2ccccc2)n1 | 2% | 17% | 1% | 24% | ? | 19µM*
CCCCn1cc([N+](=O)[O-])nc1C | -6% | · | -3% | · | 0% | 4%
SMILES | Rab9 prom act | KinaseGlo FLuc | NPC1 promoter act | SMN2 splice up | ELG1 genotox | FLuc modulator
O=C(c1ccccc1)c1ccc(COC(=O)c2cnccn2)cc1 | -1% | -4% | 0% | 4% | 6% | 24µM*
c1cnc(SCCOc2ccc3c(c2)CCC3)nc1 | 1.6µM* | -2% | 2.8µM* | 13µM* | 4.6µM* | 1.7µM*
O=C(CCCN1C(=O)/C(=C/c2ccccc2Cl)SC1=S)N1CCCC1 | -26% | · | -12% | · | 1% | ?
CN1CCN(S(=O)(=O)c2cccc(S(=O)(=O)c3cccc(S(=O)(=O)N4CCN(C)CC4)c3)c2)CC1 | -1% | 0% | -2% | 1% | 1% | 2%
COc1ccc(-c2nnc(SCC(=O)Nc3cccc(Cl)c3)o2)cc1 | 2µM* | 2% | ? | 13µM* | ? | 1%
CC1CCCN(C(=O)COc2ccc(NC(=O)c3cccs3)cc2)C1 (centres undefined) | 13% | 8% | 13% | -20% | -3% | 9.5µM*
Oc1ccc(/C=N/NC(=S)Nc2cccnc2)c(O)c1O | -3% | · | -3% | · | -17% | 19µM*
Cc1ccc(CNC(=O)c2cc(-c3ccc(C)c(C)c3)nc3ccccc23)cc1 | · | · | · | · | · | -18%
CC1=NNC(=O)C1CC(=O)N/N=C(/C)c1cccc([N+](=O)[O-])c1 (centres undefined) | -1% | 5% | -1% | -54% | 7% | -2%
COc1ccc2cc(C(N)=O)c(=Nc3ccccc3)oc2c1 | 1.6µM* | 5% | 3.5µM* | -13% | ? | 0%
O=C(NCCCO)Nc1ccc2nc(-c3ccco3)c(-c3ccco3)nc2c1 | 7% | 16% | 0% | -20% | 2% | 11µM*
COC(=O)[C@@]1(Cc2ccccc2)[C@H]2C(=O)N(Cc3ccccc3)C(=O)[C@H]2[C@H]2CN=C(SCc3ccc(C)cc3)N21 | · | · | · | · | -7% | ·
O=C1CN(c2ccccc2)C(=S)N1C(=O)c1ccc(Br)cc1 | 3.2µM* | · | 2.2µM* | · | 18µM* | 12µM*
Cc1nnsc1C(=O)NNc1ccc(Cl)cc1 | -3% | · | 2% | · | 4% | -3%
CSc1ccccc1OCc1cc(C(=O)N(C)C(C)c2ccccn2)no1 (centres undefined) | 0% | · | -3% | · | 0% | 3%
O=C1C=C(c2ccccc2)OC(=O)C1C(=O)c1ccccc1 (centres undefined) | 4% | -2% | 2% | -8% | 2% | 24µM*
CC(=O)c1c(C)nc(-c2cccc([N+](=O)[O-])c2)n1O | -3% | -4% | -6% | -12% | -2% | -4%
Cc1cc(C)nc(NS(=O)(=O)c2ccc(N3C(=O)C4C5C=CC(C5)C4C3=O)cc2)n1 (centres undefined) | -5% | -1% | -3% | ? | 0% | -1%
CN(C)/C=N/c1ncc(C(=O)c2ccc(Cl)cc2)s1 | 6% | 1% | 28% | 10% | 16µM* | ?
O=C(Cn1c(=O)nc(-c2ccccc2)c2cc(Cl)ccc21)NCc1ccccc1 | · | · | · | · | · | -13%
O=C(Nc1ccc2[nH]c(=O)[nH]c2c1)Nc1ccc(F)cc1F | 1% | · | -1% | · | 1% | -4%
